Shown is part of a subset that was picked to be rich in hits.
TbPYK inhibitor: qHTS of Trypanosoma Brucei Inhibitors; pyruvate kinase (Trypanosoma brucei), Q57TT1; TbPYK enzyme, Kinase-Glo Plus ATP luminescence, 45 min; Potency, µM (top dose mostly 76.8 µM), for inactives: top-dose activity, negative = inhibition, actives largely listed as inhibitors; 410,000 tested, 0.12% active; AID 624173, 2012; active means well fitted curve in the direction sought with a large enough effect; inconclusive means small, poorly fitted or top-dose-only effect, or another doubt; inactive means no such curve, though single readings can be large; an effect the other way counts as inactive or inconclusive; further: potency means the concentration at half of the fitted maximal effect; on the % scale 0 is the no-effect control and ±100 the full control effect; nearly all actives have a fitted effect of over 50% in size
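In this concentration-response screen, enzyme-free wells defined baseline while DMSO plates tracked drift. Each reaction combined TbPYK, substrate, compound and 130 uM ADP for 45 min at room temperature. Kinase-Glo Plus luminescence gave the signal.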
SARS PLpro yeast: qHTS of Yeast-based Assay for SARS-CoV PLP. S. cerevisiae expressing SARS-CoV PLpro, growth rescue. Potency, µM (doses to about 32.9 µM), inactives show at the top dose activity, positive = growth rescue, most hits filed as activators. 330,000 tested, 0.19% active. AID 485353, 2010; further: potency means the concentration at half of the fitted maximal effect; 0% is about no effect; nearly all actives have a fitted effect of over 55% in size
Shiga inhibitor: A qHTS for Small Molecule Inhibitors of Shiga Toxin | Vero cells, Shiga toxin protein synthesis inhibition reporter | inhibition, % at 38.7 µM | 290,000 tested, 9.2% active | AID 2315, 2010; in the data active means inhibition mostly above about 28%, no sharp cut-off; inactive means mostly below about 43%; further: 0% is about no effect
Cycloheximide cs: Cycloheximide Counterscreen for Small Molecule Inhibitors of Shiga Toxin; cell reporter, cycloheximide protein synthesis inhibition counterscreen; max response, %; 300,000 tested, 12% active; AID 2314, 2010; in the data active means max response mostly above about 13%, no sharp cut-off; inactive means mostly below about 14%; further: read at 38.3 µM for the half of the compounds with a filed dose; 0% is about no effect
NS1 function inh: qHTS Assay for Inhibitors of Influenza NS1 Protein Function | Potency, µM (series often up to 46.1 µM), for the others: at the highest dose activity, positive = more growth | 270,000 tested, 0.4% active; further: potency means the concentration at half of the fitted maximal effect; actives are rising curves; nearly all actives have a fitted effect of over 50% in size
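In this qHTS, NS1 from influenza A is expressed in budding yeast, where it slows growth. Cells are switched from glucose to 2% galactose medium (pH 6.0, -URA), treated with compound, and growth recovery is read at OD600.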
LmPK inh: qHTS Assay for Inhibitors of Leishmania Mexicana Pyruvate Kinase (LmPK) | purified LmPK, Kinase-Glo ATP luminescence, 1 h | Potency, µM (doses to about 57.5 µM), without a hit: at the top dose activity change, negative = inhibition, usual class: inhibitors | 290,000 tested, 0.37% active | Q27686; active means well fitted curve in the direction sought with a large enough effect; inconclusive means small, poorly fitted or top-dose-only effect, or another doubt; inactive means no such curve, though single readings can be large; an effect the other way counts as inactive or inconclusive; further: potency means the concentration at half of the fitted maximal effect; on the % scale 0 is the no-effect control and ±100 the full control effect
Target sequence (Q27686 whole entry, looked up): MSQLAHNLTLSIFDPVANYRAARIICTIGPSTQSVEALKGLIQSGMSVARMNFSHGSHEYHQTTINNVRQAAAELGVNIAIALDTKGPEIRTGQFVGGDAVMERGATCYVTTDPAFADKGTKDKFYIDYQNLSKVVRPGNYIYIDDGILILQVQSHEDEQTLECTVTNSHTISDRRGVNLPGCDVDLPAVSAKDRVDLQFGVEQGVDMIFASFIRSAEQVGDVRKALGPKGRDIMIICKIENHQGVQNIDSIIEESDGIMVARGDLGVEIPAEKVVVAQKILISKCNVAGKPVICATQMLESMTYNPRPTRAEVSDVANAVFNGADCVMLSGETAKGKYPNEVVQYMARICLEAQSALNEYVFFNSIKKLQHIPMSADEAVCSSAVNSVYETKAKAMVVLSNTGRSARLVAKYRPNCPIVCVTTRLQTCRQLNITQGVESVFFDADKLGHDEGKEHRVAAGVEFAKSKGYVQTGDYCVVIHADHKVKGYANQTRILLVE
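Kinase-Glo luminescence read after 1 h RT reaction of 0.1 nM LmPK with 0.5 mM PEP and 0.1 mM ADP. Activity scaled between uninhibited and enzyme-free controls.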
Flu NS1 inh: Assay for Inhibitors of Influenza NS1 Protein Function: Hit Validation. shares compounds with NS1 function inh. influenza NS1 function cell assay, 15-point titration. activity change, negative = inhibition, % at 32.9 µM. 1,400 tested, under 10 active. AID 492980, 2010; further: 0% is about no effect
* marks the source's active call; other numbers are inactive results; ? = inconclusive; . = no result shown. Unless noted, the call rests on the fitted dose curve.

SMILES	TbPYK inhibitor	SARS PLpro yeast	Shiga inhibitor	Cycloheximide cs	NS1 function inh	LmPK inh	Flu NS1 inh
CC(C)(C)c1ccc(-n2ncc3c2CCCC3NC(=O)CN2CCCCC2=O)cc1 (stereo unspecified)	4.1%	12.8%	12.8	0.9	-13.6%	4.6%	.
CCCCNC(=O)c1onc(CCl)c1C(=O)OC	0.3%	-1.8%	8.6	-2.2	1.12µM*	-0.1%	-8.0
O=C(Nc1nnc(-c2ccccc2)s1)c1ccccc1O	-12.6%	-0.3%	30.3	12.5	-9.2%	-14.9%	.
O=C(N/N=C/c1ccc(N2CCOCC2)s1)c1ccccc1Br	-1.4%	0.5%	54.0	17.0	.	-5.4%	.
Cc1nc2c(-c3ccc(F)cc3)c(C)nn2c(C)c1CCC(=O)N1CCC(Cc2ccccc2)CC1	0.2%	-2.7%	21.0	-0.4	7.08µM*	8.8%	-33.4
CCOC(=O)C1=C(C)Nc2sc(C(=O)c3ccc(C)cc3)c(N)c2C1c1ccc(C(=O)OC)cc1 (stereo unspecified)	-3.6%	0.5%	2.9	-2.7	10µM*	-2.1%	26.8
O=C(N/N=C/c1cn(Cc2ccccc2)c2ccccc12)c1cc(O)cc(O)c1	-2.7%	3.9%	-7.6	-3.2	14.1µM*	19.6%	-2.5
CCS(=O)(=O)Nc1cccc(C2=NN(S(=O)(=O)c3ccccc3)C(c3ccco3)C2)c1 (stereo unspecified)	-5.6%	3.9%	-3.4	12.0	3.4%	-0.4%	.
Cc1ccc(C)c(NC(=O)CN(C)C(=O)c2sccc2C)c1	3.6%	8.3%	.	.	.	.	.
CCOc1ccc(NC(=S)N2CCc3cc(OC)c(OC)cc3C2COc2ccc3c(C)cc(=O)oc3c2)cc1 (stereo unspecified)	-13.2%	?	-12.2	2.5	11.2µM*	1.1%	11.3
O=C(Nn1c(SCc2cccc([N+](=O)[O-])c2)nc2ccccc2c1=O)c1ccccc1	-1.9%	-27.4%	123.1*	81.2*	14.1µM*	1.9%	-7.4
Cc1nc2ccccc2c(=O)n1NC(=O)c1c(O)c2c(n(CC(C)C)c1=O)CCCC2	-8.0%	-88.1%	7.5	-1.7	-120.8%	-0.3%	.
COCc1c(C(=O)N2CCN(c3ccccc3C)CC2)oc2ccccc12	-1.9%	.	.	.	.	.	.
O=[N+]([O-])c1ccc(N/N=C/c2cn(-c3ccccc3)nc2-c2ccccc2)cc1	4.2%	3.7%	30.8*	9.6	?	-2.2%	0.8
COc1ccc(/C=C2/C(=O)N(c3c(F)c(F)c(F)c(F)c3F)N=C2C)cc1	-17.5%	5.6%	.	20.3*	11.2µM*	-4.2%	12.1
CN(C)c1ccc(C(CNC(=O)c2ccccc2)c2c[nH]c3ccccc23)cc1 (stereo unspecified)	-3.9%	2.2%	35.6	-4.0	12.6µM*	1.8%	?
CCN(CC(=O)Nc1cccc(F)c1)CC(=O)Nc1ccc2c(c1)OCCO2	1.0%	.	.	.	.	.	.
CCn1nc(-c2ccccc2)c(-c2ccccc2)c(C(=O)OCCOC)c1=O	1.6%	.	.	.	.	.	.
CCC1CCCCN1CCCNC(=O)CN1C(=O)CSc2ccc(S(=O)(=O)N3CCC(C)CC3)cc21 (stereo unspecified)	2.3%	17.4%	-4.5	-5.7	1.78µM*	2.1%	-4.7
Cc1cc(-c2ccccc2)c2c(=O)[nH][nH]c2n1	1.3%	?	10.0	2.6	10µM*	-0.8%	?
O=C(Nc1nnc([C@@H]2C[C@H](O)[C@@H](CO)O2)s1)c1cccs1	-4.7%	.	.	.	.	.	.
COc1ccc(/C=N/NC(=O)c2cc(-c3ccc(C)cc3C)nc3ccccc23)cc1COC(C)=O	10.1%	1.2%	-8.3	13.3	10µM*	4.9%	5.6
COC(=O)c1ccc(C(=O)OC)c(NC(=O)c2c(-c3ccccc3)noc2C)c1	2.2%	.	.	.	.	.	.
O=C(N/N=C/C=C/c1ccccc1[N+](=O)[O-])c1cc(-c2ccccc2)n[nH]1	-0.8%	?	22.2	0.9	2.24µM*	1.0%	9.8
C[C@H](O)[C@@H]1C(=O)N2CCc3c([nH]c4ccccc34)[C@@H]2C[C@@H]1N(C)C(=O)Nc1cc(Cl)cc(Cl)c1	-4.1%	.	.	.	.	.	.
SMILES	TbPYK inhibitor	SARS PLpro yeast	Shiga inhibitor	Cycloheximide cs	NS1 function inh	LmPK inh	Flu NS1 inh
Cc1cccc(NC(=O)c2cccc([N+](=O)[O-])c2O)c1C	1.6%	.	.	.	.	.	.
O=S(=O)(c1ccc(NC(=S)NCCC(c2ccccc2)c2ccccc2)cc1)N1CCOCC1	2.4%	13.1%	8.7	9.2	14.1µM*	1.5%	15.3
COc1cccc2c1OCC/C2=N\NC(=O)COc1ccc(C)cc1	-10.1%	-2.1%	23.5*	16.0	?	1.0%	-28.1
COc1ccc(-c2nn(-c3ccccc3)cc2/C=C2/SC(=S)N(CCC(=O)O)C2=O)c(C)c1	-17.4%	-5.4%	-14.9	-3.4	11.2µM*	0.0%	?
CC(=O)c1cccc(NC(=O)c2cc3nc(-c4ccc(Br)cc4)cc(C(F)(F)F)n3n2)c1	-4.1%	.	.	.	.	.	.
Cc1ccc(S(=O)(=O)C(CNC(=O)c2ccc(C(F)(F)F)cc2)c2ccco2)cc1 (stereo unspecified)	-2.7%	.	.	.	.	.	.
CCOC(=O)C1(CC2CCCCO2)CCN(S(=O)(=O)c2cc(C)cs2)CC1 (stereo unspecified)	4.8%	-1.1%	-2.3	3.5	-4.3%	3.1%	.
N#CC1=C(S)N=C(N)C(c2nc(-c3ccccc3)cs2)C12CCCCC2 (stereo unspecified)	3.0%	10.7%	11.0	15.9	11.2µM*	0.2%	18.3
CC(C)Cn1c(N)c(C(=O)COC(=O)c2ccc3ccccc3n2)c(=O)n(C)c1=O	2.4%	-2.3%	55.8	-0.4	10µM*	-8.2%	-6.2
CCCc1ccc2oc(C(=O)N(Cc3nccn3C)C(C)C)c(C)c2c1	-7.3%	2.7%	34.5*	21.5*	?	9.1%	?
c1ccc(SC23CCCCN(CCC2)C32OCCO2)cc1 (stereo unspecified)	0.2%	.	.	.	.	.	.
CCN(CC)c1ncnc2c1ncn2[C@H]1CN(Cc2ccc3c(c2)OCO3)C[C@@H](CO)O1	0.6%	.	.	.	.	.	.
CCNC(=S)NNC(=O)c1ccccc1Cl	3.9%	8.8%	4.4	-2.2	12.4%	4.8%	.
Cc1[nH][nH]c(=O)c1C(c1c(C)[nH][nH]c1=O)c1cn(Cc2cccc3ccccc23)c2ccccc12	2.5%	-9.8%	-8.1	-2.6	12.6µM*	0.6%	-11.1
Cc1nn(-c2ccccc2)c2[nH]c(=O)c(CNCc3ccc4c(c3)OCO4)cc12	0.1%	-1.2%	15.5	9.9	7.94µM*	0.5%	6.8
CC1CCc2noc(NC(=O)c3ccccc3[N+](=O)[O-])c2C1 (stereo unspecified)	1.9%	.	.	.	.	.	.
